Most compounds without a hit are left out; they make up all but 7.4% or so of the library.
SMN2 splice enh – qHTS Assay for Enhancers of SMN2 Splice Variant Expression | 210,000 tested, 2.8% active | Potency, µM (titrated, usually from 46.1 µM), hits mostly activators | AID 1458, 2008 | HEK293 SMN2-luciferase splicing reporter, luminescence, 30-36 h; note: nearly all actives have a fitted effect of over 55% in size
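qHTS luciferase splicing reporter: luminescence rises when SMN2 exon 7 is included in transfected HEK293 cells. Compound exposure lasted 30-36 h at 37C, with 4.5 mM final sodium butyrate as control, followed by a ONE-Glo read.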
Rab9 prom act – qHTS Assay for Rab9 Promoter Activators. Huh7 Rab9 promoter-luciferase reporter, luminescence, 24 h. Potency, µM (top dose mostly 9.22 µM), actives largely listed as activators. 320,000 tested, 2.8% active. AID 485297, 2010; note: nearly all actives have a fitted effect of over 60% in size
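Huh7 reporter line, Rab9 promoter upstream of luciferase. Compound exposure 24 h at 37 °C in reduced-serum medium with 10% FBS. Read-out: luminescence.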
FLuc counter – qHTS profiling assay for firefly luciferase inhibitor/activator using purifed enzyme and Km concentrations of substrates (counterscreen for miR-21 project). Luciferin 4-monooxygenase (Photinus pyralis), P08659. purified FLuc, Km substrates, luminescence inhibition. Potency, µM (doses to about 57.5 µM), hits mostly inhibitors. 360,000 tested, 6.9% active. AID 588342, 2011; note: nearly all actives have a fitted effect of over 55% in size
Target sequence (P08659 whole entry, looked up): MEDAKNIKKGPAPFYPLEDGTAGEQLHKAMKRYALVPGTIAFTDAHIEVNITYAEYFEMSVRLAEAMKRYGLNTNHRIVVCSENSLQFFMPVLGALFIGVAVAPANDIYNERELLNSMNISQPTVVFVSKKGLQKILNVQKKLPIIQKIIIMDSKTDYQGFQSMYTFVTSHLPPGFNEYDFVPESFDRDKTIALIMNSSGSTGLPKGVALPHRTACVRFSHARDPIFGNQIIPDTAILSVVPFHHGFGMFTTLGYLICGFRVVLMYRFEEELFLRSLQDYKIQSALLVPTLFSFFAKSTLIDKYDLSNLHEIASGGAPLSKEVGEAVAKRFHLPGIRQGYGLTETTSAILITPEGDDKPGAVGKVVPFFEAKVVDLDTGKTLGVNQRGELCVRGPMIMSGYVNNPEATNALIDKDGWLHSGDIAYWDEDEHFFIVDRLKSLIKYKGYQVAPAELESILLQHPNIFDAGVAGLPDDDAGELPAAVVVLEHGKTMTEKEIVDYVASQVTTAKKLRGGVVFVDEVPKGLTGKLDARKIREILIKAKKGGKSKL
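Biochemical qHTS of compounds, final roughly 60 µM downward over six points, against 10 nM purified firefly luciferase using Km concentrations of substrates (10 uM D-luciferin, 10 uM ATP) in Tris acetate pH 7.5 buffer; luminescence output.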
NPC1 promoter act – qHTS Assay for NPC1 Promoter Activators; Huh7 NPC1 promoter luciferase reporter, 24 h; Potency, µM (series often up to 9.22 µM), actives largely listed as activators; 320,000 tested, 2.4% active; AID 485313, 2010; note: nearly all actives have a fitted effect of over 60% in size
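Huh7 reporter cells (NPC1 promoter driving luciferase) are dosed with compound for 24 h at 37 °C, 5% CO2; luciferase detection reagent is then added and luminescence measured after 10 min at ambient temperature.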
ELG1 genotox – qHTS screen for small molecules that induce genotoxicity in human embryonic kidney (HEK293T) cells expressing luciferase-tagged ELG1 | HEK293T ELG1-luciferase reporter, luminescence, 16 h | Potency, µM (titrated, usually from 46 µM), hits mostly activators | 330,000 tested, 1.3% active | AID 504466, 2011; note: nearly all actives have a fitted effect of over 60% in size
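Luminescence read-out: rising ELG1-luciferase signal, reflecting elevated ELG1 protein under genetic stress, flags genotoxic compounds. Cells were treated for 16 hr at 37 °C before ONE-Glo detection.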
Hits are given with their value; . = inactive; ? = inconclusive; / = no result given; [ ] = another dose, or the depositor's remark. Calls come from the whole dose curve; as a rule, active = well fitted curve in the direction sought with a large enough effect; inconclusive = small, poorly fitted or top-dose-only effect, or another doubt; inactive = no such curve, though single readings can be large; an effect the other way counts as inactive or inconclusive.

SMILES	SMN2 splice enh	Rab9 prom act	FLuc counter	NPC1 promoter act	ELG1 genotox
Cc1ccc(NC(=O)c2cc3ccccc3oc2=N)cc1	/	0.708µM	0.19µM	0.447µM	?
Cc1ccc(NC(=O)c2ccoc2C)cc1C	16µM	2.8µM	?	?	?
C=C1C=C(C(F)F)n2ncc(C(=O)NCCc3ccccc3Cl)c2N1	/	/	.	/	/
CCN(CC)S(=O)(=O)c1ccc(C(=O)NC2CC(=O)N(c3ccc(OC)c(OC)c3)C2)cc1 (stereo not drawn)	/	/	.	/	/
C=CCc1ccc(OCCOc2cccc3ccc(C)nc23)c(OC)c1	.	.	11µM	.	.
CN(C)S(=O)(=O)c1cccc(-n2sc3ccccc3c2=O)c1	.	?	11µM	.	.
O=C(N/N=C/c1ccccc1[N+](=O)[O-])c1ccc2nc[nH]c2c1	/	2.8µM	13µM	?	?
CCOC(=O)C1=NNC(C(=O)c2ccccc2)C1c1ccc(Cl)cc1 (stereo not drawn)	/	.	27µM	.	.
CCN(CC)c1ccc(/C=N/NC(=O)c2ccc(Br)o2)cc1	11µM	3.2µM	3µM	2.2µM	?
CCC1=C2CC[C@H]3C(=O)N(c4ccccc4)C(=O)[C@H]3[C@H]2[C@@]2(C)C(=O)N(CC(=O)OC)C(=O)N2C1=O	.	/	/	/	/
N#Cc1c(/N=C/N2CCOCC2)sc2c1CCCCC2	11.2µM	2.51µM	5.36µM	3.98µM	5.8µM
Cc1ccc(-c2nc3ncccn3c2Nc2ccc3c(c2)OCCO3)cc1	.	.	?	.	.
Cn1cnnc1SCC(=O)Nc1ccc2nc(SCc3ccccc3)sc2c1	.	?	11µM	3.5µM	?
Cc1ccc(Nc2c(-c3cc(Br)ccc3F)nc3cc(C)ccn23)cc1	.	/	.	/	/
CCCOc1ccc(C(=O)Nc2ccc(Cl)cn2)cc1	?	0.5µM	0.85µM	0.71µM	?
O=C(Cc1csc(NC(=O)Nc2ccc(Cl)cc2)n1)NCc1cccnc1	/	.	3µM	.	.
CN(C)c1ccc(CNC(=O)C2(C)C=CCN2C(=O)c2ccccc2)cc1 (stereo not drawn)	16µM	/	/	/	/
COc1cc(NC(=O)c2ccccc2Cl)c(OC)cc1NC(=O)CN1CCCCC1	/	.	.	.	.
COc1cc(C(=O)Nc2nc3ccc(S(=O)(=O)N4CCOCC4)cc3s2)cc(OC)c1OC	.	.	.	.	.
COc1ccccc1CNC(=O)CN(C)c1nn2c(=O)cc(C)nc2s1	.	/	.	/	/
CCc1ccc(NC(=O)C(=O)N/N=C(\C)CC(=O)Nc2ccc(OC)cc2)cc1	.	.	?	.	.
Cc1ccccc1CNC(=O)Cc1ccccc1[N+](=O)[O-]	14µM	4µM	17µM	?	?
Fc1ccc(-c2nc3c(Cl)cc(C(F)(F)F)cn3c2Cl)cc1	18µM	.	?	.	16µM
COc1cc(OC)c2c(=O)c(O)c(-c3ccc(OC)c(OC)c3)oc2c1	.	/	/	/	/
COc1cc(C(=O)/C=C/c2cccnc2)ccc1O	/	.	19µM	.	.
SMILES	SMN2 splice enh	Rab9 prom act	FLuc counter	NPC1 promoter act	ELG1 genotox
COc1cccc(NC(=O)NCCC2=CCCCC2)c1	14µM	4.5µM	15µM	3.5µM	?
CCc1c(C)c(C#N)c2nc3ccccc3n2c1Nc1cccc(C(F)(F)F)c1	.	/	.	/	/
Oc1ccc(N=Nc2ccc3c(c2)OCCO3)c2ncccc12	/	.	5.36µM	.	?
CC(C)NC(=O)c1cc2ccccc2o1	.	.	.	.	.
O=C(NCCc1c[nH]c2ccccc12)c1cnc2n(c1=O)CCS2	?	4.47µM	?	?	.
CCN(CC)C(=O)c1sc(NC(=O)c2c(OC)cccc2OC)c(C#N)c1C	.	.	.	.	.
COc1cc(OC)c2c(=O)c(-c3ccccc3)coc2c1	11µM	/	/	/	/
COc1ccc(N2CCN(c3cc(C)c4ccccc4n3)CC2)cc1	.	.	.	.	.
C=CCOc1ccc(CNc2nccs2)cc1OCC	.	.	.	.	.
COc1ccc(CCNC(=O)c2cnn(-c3ccc(F)cc3)c2C2CCN(C(=O)OC(C)(C)C)CC2)c(OC)c1	/	/	.	/	/
O=C(NCCc1ccccc1)c1cnc2n(c1=O)CCS2	?	2.24µM	?	?	?

Screening results as filed in PubChem.
